# Reference: PMC11574364
# Target: RBMY1F (Homo sapiens, UniProt Q15415)
# Test: protein domain microarray probed with biotinylated miRNA; Domain array: 20 mM Tris-HCl pH 7.4, 200 mM KCl, 0.2 mM EDTA, 0.05% NP40, 2 ug/ul heparin, overnight 4 C. ORF array: PBS pH 7.0 with RNase inhibitor, 100 ng RNA; high values mean tight binding
# Details: ssRNA
# Sequence of RBMY1F (Q15415 1-110): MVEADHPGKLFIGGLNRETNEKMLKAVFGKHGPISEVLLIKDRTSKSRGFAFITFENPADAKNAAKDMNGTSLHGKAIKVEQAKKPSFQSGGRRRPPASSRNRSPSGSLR
row,Sequence,binding signal [fluorescence intensity]
1,UGAGGUAGUAGGUUGUAUAGUU,1000 ± 19
2,CAGUGCAAUGAUGAAAGGGCAU,1404 ± 5.42
3,UAGCUUAUCAGACUGAUGUUGA,865 ± 36.1
4,AGAGGUAGUAGGUUGCAUAGUU,2241 ± 17.4
5,UGAGGUAGUAGGUUGUGUGGUU,1478 ± 10.7
6,UGAGGUAGUAGGUUGUAUGGUU,1430 ± 254

# Target: T1, RBM19(5-6) (Homo sapiens, UniProt Q9Y4C8)
# T1 sequence: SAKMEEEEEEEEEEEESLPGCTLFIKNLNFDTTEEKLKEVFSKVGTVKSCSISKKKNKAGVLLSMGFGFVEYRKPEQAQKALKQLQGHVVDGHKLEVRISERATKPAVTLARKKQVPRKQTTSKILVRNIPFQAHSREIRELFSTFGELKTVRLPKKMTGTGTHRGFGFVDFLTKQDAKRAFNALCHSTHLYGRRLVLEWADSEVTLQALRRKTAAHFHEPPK
# Test: as above
# Details: ssRNA
row,Sequence,binding signal [fluorescence intensity]
1,UGAGGUAGUAGGUUGUAUAGUU,39.6 ± 0.516
2,CAGUGCAAUGAUGAAAGGGCAU,110 ± 1.73
3,UAGCUUAUCAGACUGAUGUUGA,23.1 ± 1.03
4,AGAGGUAGUAGGUUGCAUAGUU,122 ± 10.5
5,UGAGGUAGUAGGUUGUGUGGUU,318.4 ± 2.5
6,UGAGGUAGUAGGUUGUAUGGUU,231.1 ± 1.89

# Target: T2, SSB (Homo sapiens, UniProt P05455)
# T2 sequence: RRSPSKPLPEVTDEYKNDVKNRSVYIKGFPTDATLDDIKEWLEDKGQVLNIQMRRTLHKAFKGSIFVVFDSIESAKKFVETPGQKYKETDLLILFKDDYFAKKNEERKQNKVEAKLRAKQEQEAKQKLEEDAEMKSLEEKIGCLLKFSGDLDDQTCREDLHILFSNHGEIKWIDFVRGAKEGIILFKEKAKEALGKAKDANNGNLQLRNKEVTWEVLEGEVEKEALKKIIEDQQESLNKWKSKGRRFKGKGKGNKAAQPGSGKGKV
# Test: as above
# Details: ssRNA
row,Sequence,binding signal [fluorescence intensity]
1,UGAGGUAGUAGGUUGUAUAGUU,76.1 ± 6.81
2,CAGUGCAAUGAUGAAAGGGCAU,324 ± 18.3
3,UAGCUUAUCAGACUGAUGUUGA,22.6 ± 3.15
4,AGAGGUAGUAGGUUGCAUAGUU,587.4 ± 5.08
5,UGAGGUAGUAGGUUGUGUGGUU,686 ± 34.9
6,UGAGGUAGUAGGUUGUAUGGUU,770 ± 38.1

# Target: SAFB2 (Homo sapiens, UniProt Q14151)
# Sequence (Q14151 380-500): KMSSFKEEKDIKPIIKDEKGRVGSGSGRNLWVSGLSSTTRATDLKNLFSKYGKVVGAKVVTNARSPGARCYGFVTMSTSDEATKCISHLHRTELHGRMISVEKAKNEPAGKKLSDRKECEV
# Test: as above
# Details: ssRNA
row,Sequence,binding signal [fluorescence intensity]
1,UGAGGUAGUAGGUUGUAUAGUU,130 ± 21.8
2,CAGUGCAAUGAUGAAAGGGCAU,298 ± 17.8
3,UAGCUUAUCAGACUGAUGUUGA,54.58 ± 0.247
4,AGAGGUAGUAGGUUGCAUAGUU,328.4 ± 1.94
5,UGAGGUAGUAGGUUGUGUGGUU,826.5 ± 2.57
6,UGAGGUAGUAGGUUGUAUGGUU,488.9 ± 0.622

# Target: T3, RBM28(3-4) (Homo sapiens, UniProt Q9NW13)
# T3 sequence: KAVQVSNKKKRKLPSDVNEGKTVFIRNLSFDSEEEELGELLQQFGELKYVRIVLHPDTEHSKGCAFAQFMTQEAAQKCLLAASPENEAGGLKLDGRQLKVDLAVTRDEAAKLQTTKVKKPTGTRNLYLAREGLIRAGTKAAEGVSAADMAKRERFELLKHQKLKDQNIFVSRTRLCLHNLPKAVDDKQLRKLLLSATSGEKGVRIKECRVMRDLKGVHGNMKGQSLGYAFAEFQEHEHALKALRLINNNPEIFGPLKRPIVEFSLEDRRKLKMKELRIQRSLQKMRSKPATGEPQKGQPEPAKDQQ
# Test: as above
# Details: ssRNA
row,Sequence,binding signal [fluorescence intensity]
1,CAGUGCAAUGAUGAAAGGGCAU,25.9 ± 2.84
2,AGAGGUAGUAGGUUGCAUAGUU,54.1 ± 1.09
3,UGAGGUAGUAGGUUGUGUGGUU,135 ± 19.4
4,UGAGGUAGUAGGUUGUAUGGUU,77 ± 4.09

# Target: T4, RBM42 (Homo sapiens, UniProt Q9BTD8)
# T4 sequence: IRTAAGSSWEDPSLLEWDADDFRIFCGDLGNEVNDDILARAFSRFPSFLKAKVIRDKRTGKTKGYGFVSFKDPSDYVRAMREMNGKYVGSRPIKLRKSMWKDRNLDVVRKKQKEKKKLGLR
# Test: as above
# Details: ssRNA
row,Sequence,binding signal [fluorescence intensity]
1,UGAGGUAGUAGGUUGUAUAGUU,57.7 ± 4.36
2,CAGUGCAAUGAUGAAAGGGCAU,187 ± 2.13
3,UAGCUUAUCAGACUGAUGUUGA,21 ± 0.962
4,AGAGGUAGUAGGUUGCAUAGUU,231 ± 13.5
5,UGAGGUAGUAGGUUGUGUGGUU,613 ± 9.75
6,UGAGGUAGUAGGUUGUAUGGUU,362 ± 5.61

# Target: T5, RBM48 (Homo sapiens, UniProt Q5RL73)
# T5 sequence: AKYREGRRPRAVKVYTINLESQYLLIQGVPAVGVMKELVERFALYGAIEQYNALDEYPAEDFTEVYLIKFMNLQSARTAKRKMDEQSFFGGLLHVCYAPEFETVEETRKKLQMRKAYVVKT
# Test: as above
# Details: ssRNA
row,Sequence,binding signal [fluorescence intensity]
1,CAGUGCAAUGAUGAAAGGGCAU,51.01 ± 0.233
2,AGAGGUAGUAGGUUGCAUAGUU,90.1 ± 12.4
3,UGAGGUAGUAGGUUGUGUGGUU,128 ± 27.9
4,UGAGGUAGUAGGUUGUAUGGUU,94.7 ± 35.8

# Target: T6, Kanadaptin (Homo sapiens, UniProt Q9BWU0)
# T6 sequence: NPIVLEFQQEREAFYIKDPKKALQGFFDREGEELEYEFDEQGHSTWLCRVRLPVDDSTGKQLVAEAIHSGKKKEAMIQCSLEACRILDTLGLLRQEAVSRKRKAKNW
# Test: as above
# Details: ssRNA
row,Sequence,binding signal [fluorescence intensity]
1,AGAGGUAGUAGGUUGCAUAGUU,33.9 ± 1.02
2,UGAGGUAGUAGGUUGUGUGGUU,62.8 ± 3.11
3,UGAGGUAGUAGGUUGUAUGGUU,47.3 ± 6.22

# Target: ROD1(1-2) (Homo sapiens, UniProt O95758)
# Sequence (O95758 40-280): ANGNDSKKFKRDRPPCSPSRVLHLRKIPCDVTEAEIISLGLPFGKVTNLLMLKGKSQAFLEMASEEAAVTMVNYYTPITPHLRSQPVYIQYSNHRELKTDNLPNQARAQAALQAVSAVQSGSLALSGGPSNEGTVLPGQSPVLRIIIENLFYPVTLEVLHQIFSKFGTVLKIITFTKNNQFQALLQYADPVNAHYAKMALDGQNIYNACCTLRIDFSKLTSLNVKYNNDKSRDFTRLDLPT
# Test: as above
# Details: ssRNA
row,Sequence,binding signal [fluorescence intensity]
1,UGAGGUAGUAGGUUGUAUAGUU,49.2 ± 4.26
2,CAGUGCAAUGAUGAAAGGGCAU,116 ± 66.5
3,AGAGGUAGUAGGUUGCAUAGUU,339 ± 66.7
4,UGAGGUAGUAGGUUGUGUGGUU,562 ± 23.1
5,UGAGGUAGUAGGUUGUAUGGUU,367 ± 26.4
